Screening data: PubChem BioAssay, Broad Institute
Many of the other results were omitted from the sample, so hits are more common in it than they were.
IDE exosite inh = insulin-degrading enzyme (human) exo-site inhibition. P14735. purified IDE, FL-6b probe fluorescence polarization; stronger effect = lower value. z-score at 20 µM. 17,000 compounds, 6.3% hits. AID 1259349;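 active = z-score of -3 or lower, meaning strong loss of probe binding signal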;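 note: His-tagged human IDE residues 42-1019 made in E. coli with 30 nM FL-6b probe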
Target sequence (P14735 42-1019 limits assumed): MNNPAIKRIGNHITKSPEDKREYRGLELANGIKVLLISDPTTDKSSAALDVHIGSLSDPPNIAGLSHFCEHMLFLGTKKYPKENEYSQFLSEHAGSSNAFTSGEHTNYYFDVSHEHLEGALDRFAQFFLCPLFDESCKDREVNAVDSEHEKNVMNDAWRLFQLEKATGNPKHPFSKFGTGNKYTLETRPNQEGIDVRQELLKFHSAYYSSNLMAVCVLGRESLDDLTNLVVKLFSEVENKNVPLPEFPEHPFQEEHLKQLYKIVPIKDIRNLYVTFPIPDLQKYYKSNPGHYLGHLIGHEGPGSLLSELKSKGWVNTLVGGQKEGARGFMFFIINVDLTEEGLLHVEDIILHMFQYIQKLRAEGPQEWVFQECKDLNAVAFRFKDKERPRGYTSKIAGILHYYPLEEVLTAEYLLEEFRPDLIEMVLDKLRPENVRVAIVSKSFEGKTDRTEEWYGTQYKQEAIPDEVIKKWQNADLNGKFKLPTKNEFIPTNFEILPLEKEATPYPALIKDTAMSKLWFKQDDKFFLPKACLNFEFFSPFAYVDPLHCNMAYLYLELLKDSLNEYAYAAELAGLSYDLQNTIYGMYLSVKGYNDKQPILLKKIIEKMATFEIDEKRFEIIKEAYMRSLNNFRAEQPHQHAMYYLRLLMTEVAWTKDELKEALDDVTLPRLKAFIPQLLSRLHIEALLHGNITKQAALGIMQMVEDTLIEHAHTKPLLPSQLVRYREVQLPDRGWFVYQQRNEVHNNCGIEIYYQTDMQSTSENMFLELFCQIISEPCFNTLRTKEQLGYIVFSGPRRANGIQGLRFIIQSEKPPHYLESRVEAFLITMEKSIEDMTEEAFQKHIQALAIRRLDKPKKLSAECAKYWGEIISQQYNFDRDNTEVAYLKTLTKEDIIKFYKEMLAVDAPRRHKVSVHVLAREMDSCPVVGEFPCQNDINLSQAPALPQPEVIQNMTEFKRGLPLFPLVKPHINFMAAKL
The depositor's hits bear a star.

SMILES	IDE exosite inh
CCCC(=O)Nc1ccc2c(c1)OC[C@H](C)N(S(=O)(=O)c1cn(C)cn1)C[C@@H](C)[C@@H](OC)CN(C)C2=O	1.5
COc1cccc(S(=O)(=O)N2CCCCN3[C@H](CO)[C@H](c4ccc(-c5ccccc5)cc4)[C@@H]3C2)c1	0.53
CCCC#Cc1ccc([C@H]2[C@@H](CO)N3CCCCN(S(C)(=O)=O)C[C@@H]23)cc1	1.4
O=C(Nc1ccccc1F)N1CC(=O)N2[C@@H](CO)[C@@H](c3ccc(C#Cc4ccc(F)cc4)cc3)[C@@H]2C1	0.6
Cc1ccccc1-c1ccc([C@H]2[C@H]3CN(C(=O)Cc4ccccn4)CC(=O)N3[C@H]2CO)cc1	-8.9*
COc1ccccc1C#Cc1ccc([C@@H]2[C@H](C#N)N(C(=O)C3CC3)[C@H]2CO)cc1	-9.3*
CC(C)NC(=O)N1CCCCN2[C@H](CO)[C@H](c3ccc(C#Cc4ccccc4F)cc3)[C@@H]2C1	-6.4*
Cc1cccc(-c2ccc([C@@H]3[C@@H](CO)N4CCCCN(Cc5cncnc5)C[C@@H]34)cc2)c1	-6.7*
CCCC#Cc1ccc([C@H]2[C@@H](CO)N(C(=O)NC(C)C)[C@H]2CNC(C)=O)cc1	-0.7
COc1cccc(S(=O)(=O)N2CC[C@@H]3[C@H]2c2cc(C#Cc4cccnc4)ccc2N[C@@H]3CO)c1	0.81
CC(=O)N1CCCCN2[C@@H](CO)[C@@H](c3ccc(-c4ccncc4)cc3)[C@@H]2C1	4.4
COCC(=O)N1CC(=O)N2[C@@H](CO)[C@H](c3ccc(C#CC4CCCC4)cc3)[C@@H]2C1	2.4
CCc1csc(N2[C@@H](C#N)[C@@H](c3ccccc3C3=CCCC3)[C@@H]2CO)n1	1.4
C/C=C/c1ccc([C@H]2[C@@H](CO)N3C(=O)CN(C(=O)NC4CCCCC4)C[C@@H]23)cc1	-0.75
CS(=O)(=O)N1CC(=O)N2[C@@H](CO)[C@H](c3ccc(C#Cc4cccc(F)c4)cc3)[C@@H]2C1	-2.9
O=C(C[C@@H]1CC[C@H](NC(=O)Nc2ccc(C(F)(F)F)cc2)[C@@H](CO)O1)NCc1cccc(F)c1	1.9
CCCC#Cc1ccc([C@H]2[C@@H](CO)N3C(=O)CN(C(=O)c4cccc(F)c4)C[C@@H]23)cc1	2.4
Cc1ccccc1-c1ccc([C@@H]2[C@H](CO)N3CCCCN(CC4CCOCC4)C[C@@H]23)cc1	-5.5*
N#C[C@H]1[C@@H](c2ccccc2)[C@H](CO)N1C(=O)CN1CCOCC1	4.2
COc1cccc(-c2ccc([C@H]3[C@@H](CO)N4C(=O)CN(C(=O)C5CCC5)C[C@@H]34)cc2)c1	-7*
C[C@H](CO)N1C[C@H](C)[C@H](CN(C)CC2CC2)Oc2ccc(NC(=O)CCC(F)(F)F)cc2CC1=O	-0.14
CCC(=O)N1[C@H](CN(C)C(C)=O)[C@@H](c2ccc(-c3ccccc3)cc2)[C@@H]1CO	1.9
CCC(=O)N1CC(=O)N2[C@H](CO)[C@@H](c3ccc(C#Cc4cccc(OC)c4)cc3)[C@@H]2C1	-5.2*
Cn1cnc(S(=O)(=O)N2CCCCN3[C@H](C2)[C@@H](c2ccc(-c4ccc(F)cc4)cc2)[C@@H]3CO)c1	0.91
Cc1ccc(-c2ccc([C@@H]3[C@@H](CO)N4C(=O)CN(C(=O)c5ccccc5)C[C@H]34)cc2)cc1	0.83
SMILES	IDE exosite inh
CS(=O)(=O)N1[C@H](CO)[C@@H](c2ccc(C#Cc3cccc(F)c3)cc2)[C@@H]1C#N	-0.91
Cn1cnc(S(=O)(=O)N[C@@H]2CC[C@H](CC(=O)NCC3CCCCC3)O[C@H]2CO)c1	-1.1
O=C(c1cccnc1)N1CCCCN2[C@H](CO)[C@H](c3ccc(C#Cc4cccnc4)cc3)[C@H]2C1	4.7
C/C=C/c1ccc([C@H]2[C@@H](CO)N(CCC)[C@H]2CNC(=O)CN2CCOCC2)cc1	0.61
OC[C@@H]1[C@H](c2ccc(C#Cc3ccccc3)cc2)[C@H]2CN(Cc3cncnc3)CCCCN12	-8.5*
O=C(C1CCOCC1)N1CC(=O)N2[C@H](CO)[C@H](c3ccc(Br)cc3)[C@H]2C1	0.69
C/C=C/c1ccc([C@@H]2[C@@H](CO)N(C(=O)C3CCC3)[C@H]2CN(CC)C(=O)CC)cc1	0.68
O=C(CC1CC1)N1CC(=O)N2[C@H](C1)[C@@H](c1ccc(C#Cc3ccccc3)cc1)[C@@H]2CO	-8.5*
O=C(c1ccc(F)cc1)N1CCCCN2[C@H](CO)[C@@H](c3ccc(/C=C/c4ccccc4)cc3)[C@H]2C1	-2.3
COCC#Cc1ccc([C@H]2[C@H]3CN(Cc4cncnc4)CCCCN3[C@H]2CO)cc1	1.3
O=C(c1ccc(F)cc1)N1CC(=O)N2[C@H](C1)[C@H](c1ccc(-c3ccccc3F)cc1)[C@@H]2CO	4.9
O=C(c1ccccn1)N1CC(=O)N2[C@@H](CO)[C@H](c3ccc(C#Cc4ccccc4)cc3)[C@@H]2C1	-9.7*
CCCNC(=O)N1C[C@@H]2N[C@H](C1)C2c1ccc(-c2cccc(F)c2)cc1 (stereo not given in full)	-0.44
O=S(=O)(Cc1ccccc1)N1CCCCN2[C@H](C1)[C@H](c1ccc(-c3ccccc3)cc1)[C@@H]2CO	2.8
